According to the supplement of paper PMC3334620:
Over roughly 33,000 sequences, “E-score (-0.5 to 0.5)” has its median near -0.0034; the highest 2% begin near 0.25. What follows is part of a selection rich in the highest values, with near analogues and random picks from the rest.

molecular target: T1, Yap3 (UniProt P38749); assay: PBM E-score (8-mer binding enrichment) (E-score (-0.5 to 0.5)); higher = stronger / more preferred TF binding; settings: protein concentration: 100 nM; construct: GST-full length
T1 sequence: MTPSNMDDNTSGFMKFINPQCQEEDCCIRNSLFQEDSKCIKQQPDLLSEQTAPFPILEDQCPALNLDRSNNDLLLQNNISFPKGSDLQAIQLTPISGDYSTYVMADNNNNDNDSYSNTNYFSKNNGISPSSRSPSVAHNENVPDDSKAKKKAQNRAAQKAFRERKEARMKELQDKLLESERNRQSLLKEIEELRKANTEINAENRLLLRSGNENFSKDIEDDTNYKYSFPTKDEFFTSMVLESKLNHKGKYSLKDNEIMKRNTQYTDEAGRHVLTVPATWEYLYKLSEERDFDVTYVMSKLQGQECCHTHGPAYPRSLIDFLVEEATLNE
Experimental: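 Universal 'all 10-mer' protein binding microarrays (Agilent AMADID 015681) probed with GST-tagged S. cerevisiae TFs (full-length or DBD) made by in vitro transcription/translation (PURExpress), about 100-200 nM. Bound TF was detected with fluorescent anti-GST. Each ungapped 8-mer (which stands for itself and its reverse complement) is scored by the PBM enrichment score (E-score), a modified Wilcoxon-Mann-Whitney statistic from -0.5 to +0.5, computed with the Universal PBM Analysis Suite. Scale: above 0.35 generally sequence-specific binding.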

Row | Sequence | PBM E-score
1 | ACAACCAG | 0.0808
2 | TGTAGAAA | 0.0253
3 | AATGGAGG | -0.119
4 | CCAGTGGC | -0.168
5 | AGTTAATA | 0.264
6 | ACCCTTTA | 0.101
7 | GCATAAGA | 0.0573
8 | AAGACAAC | 0.267
9 | ATGAAAAT | 0.209
10 | AAAGACTG | -0.0469
11 | AGTAGATC | -0.0265
12 | CTTGTTAA | 0.022
13 | ATTGTTAA | 0.17
14 | CAGAACTG | 0.157
15 | AAATTGTC | 0.154
16 | AATTACGT | 0.308
17 | CTCCCTCA | -0.122
18 | ACCATATG | 0.122
19 | CAGAAACC | 0.0742
20 | TCAGTAGA | 0.0364
21 | ACACCACC | -0.209
22 | CTCCTATA | -0.191
23 | AATATATT | 0.331
24 | AATTAATC | 0.0963
25 | ATGGTATC | 0.175
26 | AATAACAT | 0.164

Row | Sequence | PBM E-score
27 | ATTATTAG | 0.259
28 | TGACGTAA | 0.368
29 | GTTCATTA | 0.259
30 | GTTTAATA | 0.272
31 | ATGTACAA | 0.0885
32 | AAATCCAC | 0.0662
33 | ATAATATA | 0.307
34 | ATTAAAAC | 0.236
35 | CTATTTAA | 0.0559
36 | ATTTATTG | 0.0964
37 | ATTTTTAG | -0.0279
38 | CTCTCTAA | -0.149
39 | AATAATAA | 0.308
40 | ATTAAAAG | 0.0983
41 | GCACTATA | 0.0864
42 | TAATATCA | 0.275
43 | CTAATAAC | 0.15
44 | AGAGAGCC | -0.201
45 | TGACGTCA | 0.331
46 | AGAAGGCA | -0.115
47 | AGAATATA | 0.14
48 | GAATAACA | 0.308
49 | CGGAAATA | 0.289
50 | AATAGCCG | 0.0258
51 | ATACCATA | 0.241
52 | GGGTAGAC | -0.216

Row | Sequence | PBM E-score
53 | AACGAGGA | 0.0742
54 | AAAGTGTC | -0.0685
55 | CAAAACGA | 0.133
56 | CGAATTTC | 0.298
57 | GCTCGCGA | 0.109
58 | GTATCAAA | 0.187
59 | ATTTATAC | 0.302
60 | AAATACTA | 0.141
61 | CAACGGTG | -0.243
62 | CGTAATAA | 0.29
63 | CATGCGCA | 0.0286
64 | CGTGAGTA | -0.0244
65 | GGAATCTA | 0.0443
66 | AAACACTC | 0.0568
67 | AATAGCGA | 0.24
68 | ATAGCGTG | -0.00896
69 | ATCTGCGG | -0.0331
70 | ACAAAAAT | 0.298
71 | ATAAGCAA | 0.137
72 | CGTATTTA | 0.313
73 | TCCATGGA | 0.142
74 | AATTATCG | 0.267
75 | CTACTCTC | -0.0538
76 | TGCGTAAA | 0.132
77 | TCTATAAA | 0.111
78 | CGTCCAAC | 0.0756

Row | Sequence | PBM E-score
79 | AGTGGCCG | -0.119
80 | TAAATAGA | -0.0374
81 | ATTCCTTG | -0.113
82 | GTATGAAC | 0.0322
83 | ATCAGCTG | 0.195
84 | ATGTAATA | 0.371
85 | GCTTACTA | 0.237
86 | AAGTATGA | 0.0367
87 | GGTTTTCA | 0.0332
88 | CTTCATTA | 0.242
89 | ACTATTAT | 0.123
90 | CTATAAAA | 0.0227
91 | CATTCACG | -0.0375
92 | CCCAGTTC | -0.0993
93 | TAATGACA | 0.197
94 | AATTGGAG | -0.0503
95 | TACTAACA | 0.294
96 | ACCGTCGG | -0.163
97 | GAGCTAAC | 0.0153
98 | GACACTAA | 0.064
99 | AATTTCAG | 0.0354
100 | ATGTAAGA | 0.277
101 | TATAATCA | 0.265
102 | GAACGCAC | 0.0357
103 | GAGGACGC | -0.1
104 | ACAGCAAG | 0.247

Row | Sequence | PBM E-score
105 | GTAAATTA | 0.223
106 | GTATTTTA | 0.0831
107 | CTCAGCGC | -0.114
108 | CAAAATTA | 0.163
109 | AACGGTCG | 0.105
110 | CCCAAAGG | -0.2
111 | AGCGCGCA | 0.24
112 | AATAGTAT | 0.229
113 | ATCCAACC | 0.00913
114 | CTAATTCA | 0.112
115 | ACATGTAC | 0.112
116 | CATAGAAA | 0.268
117 | AGTATTAG | 0.327
118 | CTGTGACA | 0.0329
119 | ATAATACA | 0.357
120 | GTCGGGTA | 0.0387
121 | ACCACCAC | -0.00648
122 | GGTTACGA | 0.06
123 | AGTAAGCA | 0.00993
124 | CTTATGAA | 0.0398
125 | CGAATATA | 0.148
126 | GTGACTAA | 0.262
127 | ATTGAGCA | 0.105
128 | AATGAGAT | 0.266
129 | TAGATGAA | 0.082
130 | ATTACGAG | 0.228

Row | Sequence | PBM E-score
131 | AATGCATG | 0.188
132 | ATAAATTC | 0.153
133 | ATGAATGA | 0.106
134 | AAATCCAT | 0.29
135 | ACACATAA | 0.299
136 | CGACCAAA | 0.174
137 | AAAATAGT | 0.12
138 | AAGTGGAC | -0.033
139 | ACAATAAA | 0.106
140 | AACAACAA | 0.259
141 | CATAACAA | 0.18
142 | GTTGTTAA | 0.298
143 | GGAATTAC | 0.235
144 | GTGAACAC | -0.156
145 | CTGTATTA | 0.258
146 | CTGTACGA | 0.0353
147 | CAATCAAA | 0.0584
148 | GCCCGTAC | -0.155
149 | ACGAAGAA | 0.282
150 | CTGAGTAA | 0.246
151 | CGAATATC | 0.154
152 | GTTTGTAA | 0.0859
153 | ACAAGCGC | 0.0537
154 | GAGAAGTA | 0.0274
155 | AGTTTATA | 0.205
156 | CGTCAATC | 0.0678

Row | Sequence | PBM E-score
157 | CGTAATCA | 0.349
158 | TGGGGACA | -0.0974
159 | ATACGTAG | 0.0583
160 | AATCAGGA | 0.0679
161 | ACCAGGTC | -0.0571
162 | ATTAGAGC | 0.116
163 | TATTTCGA | 0.293
164 | AAAGGCAG | -0.0629
165 | CGCTACTC | -0.112
166 | ATCATCAT | 0.139
167 | ATCGTATG | 0.0469
168 | ATGTGGAC | -0.0215
169 | ACCGCTGG | -0.16
170 | ACCAGAGG | -0.119
171 | ACAAATAC | 0.293
172 | ACGCGAGT | 0.087
173 | ATACCCAG | -0.0813
174 | ATATTTGA | 0.149
175 | AGTGCGGC | -0.165
176 | CCATGAGG | -0.0244
